An excerpt weighted towards active compounds, which were near 1.1% of everything screened.
Shn3 inh set2: reduces Shn3 3'UTR luciferase signal in osteoblasts. Clone20 osteoblast Shn3 3'UTR firefly luciferase, 24 h. AID 588674. 360,000 compounds, 0.52% hits. inhibition, % at 12.5 µM;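 active = mean inhibition of at least 75% with every replicate also reaching 75%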;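 note: 0% = median of neutral control wells and 100% = pilot-screen positive control compound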
Gli-Sufu antag: antagonists of Gli-Sufu signaling. Sufu-KO-LIGHT fibroblasts, Gli luciferase reporter luminescence. inhibition, % at 5 µM. 340,000 compounds, 0.74% hits;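 active = inhibition above about 55%, limit read from the data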;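 note: 0% = DMSO-treated cells and 100% = wells with medium but no cells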
LRH-1 inv ag: inverse agonists of human LRH-1 (NR5A2). HEK293T StAR-luciferase reporter, LRH-1 transfected, 24 h. 360,000 compounds, 0.13% hits. inhibition, % at 3.6 µM. O00482;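 active = inhibition above the mean inhibition of all tested compounds plus 3 SD, cut at about 73% in these data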;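 note: 0% = DMSO wells and 100% = reporter-only cells lacking LRH-1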
Target sequence (O00482 whole entry, looked up): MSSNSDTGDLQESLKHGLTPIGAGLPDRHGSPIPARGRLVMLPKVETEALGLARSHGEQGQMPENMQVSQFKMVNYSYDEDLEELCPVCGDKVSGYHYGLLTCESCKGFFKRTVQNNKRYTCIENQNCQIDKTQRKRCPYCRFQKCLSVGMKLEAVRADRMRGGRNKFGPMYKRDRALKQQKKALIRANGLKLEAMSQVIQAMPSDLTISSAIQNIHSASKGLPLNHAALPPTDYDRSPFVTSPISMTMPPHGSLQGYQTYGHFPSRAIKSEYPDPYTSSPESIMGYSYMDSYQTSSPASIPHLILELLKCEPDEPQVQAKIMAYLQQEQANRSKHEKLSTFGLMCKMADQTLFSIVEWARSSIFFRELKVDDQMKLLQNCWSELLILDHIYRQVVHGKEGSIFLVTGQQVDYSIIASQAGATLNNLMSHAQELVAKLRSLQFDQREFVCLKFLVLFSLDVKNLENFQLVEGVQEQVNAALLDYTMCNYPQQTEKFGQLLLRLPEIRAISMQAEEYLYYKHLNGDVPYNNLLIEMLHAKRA
SRC3 inh: inhibitors of human steroid receptor coactivator 3 (SRC3) | Q9Y6Q9 | 360,000 compounds, 0.17% hits | HEK293 GAL4-SRC3 luciferase reporter, luminescence | inhibition, % at 3.6 µM;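 active = inhibition above a per-campaign cutoff, the mean of all compounds plus 3 SD, cut at about 60% in these data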;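 note: 0% = DMSO-treated cells and 100% = gossypol-treated cells at 36 µM; higher means less SRC3-driven luciferase light from the GAL4 reporter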
NCOA1 inh: human NCOA1 inhibition | Q15788 | HEK293 GAL4-SRC1 luciferase reporter, luminescence | inhibition, % at 3.6 µM | 360,000 compounds, 0.12% hits;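 active = inhibition above the campaign mean plus 3 SD, with each screening campaign given its own cutoff, cut at about 60% in these data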;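 note: 0% = DMSO treated cells and 100% = gossypol at 36 µM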
NCOA2 inhibitor: inhibits human steroid receptor coactivator 2; HEK293 GAL4-SRC2 luciferase reporter, luminescence; inhibition, % at 9 µM; 370,000 compounds, 0.17% hits;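 active = inhibition above the mean inhibition of all tested compounds plus 3 SD, set per campaign, cut at about 52% in these data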;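 note: 0% = DMSO treated cells and 100% = cells given Gossypol at 36 µM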
Gli-Sufu confirm: Gli-SUFU antagonism confirmation, single concentration; shares compounds with Gli-Sufu antag; Sufu-KO-LIGHT cells, Gli luciferase reporter, luminescence; inhibition, % at 5 µM; 2,500 compounds, 40% hits; AID 602428;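 active = mean inhibition at 5 µM reaching about 45%, limit read from the data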;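 note: plate controls were DMSO-treated cells for no effect and wells lacking cells for full effect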
SufuKO cytotox: counter-screen for Gli-SUFU antagonists: cytotoxicity; Sufu-KO-LIGHT cells cytotoxicity, ATP luminescence; AID 651994; 2,500 compounds, 32% hits; cytotoxicity, % at 5 µM; shares compounds with Gli-Sufu antag;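 active = mean cytotoxicity at 5 µM above about 25%, limit read from the data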;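 note: cells exposed to compound overnight for roughly 16 to 18 hours; plate controls were DMSO wells with cells for no effect and medium without cells for full effect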
Wnt3a cs: Wnt3a reporter inhibition counter-screen; shares compounds with Gli-Sufu antag; Wnt-LIGHT cells, Wnt3a-driven luciferase reporter, luminescence; inhibition, % at 6.25 µM; 2,500 compounds, 20% hits;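 active = mean inhibition above about 25%, limit read from the data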
Active calls of the source: *; . = not tested or not shown.

SMILES | Shn3 inh set2 | Gli-Sufu antag | LRH-1 inv ag | SRC3 inh | NCOA1 inh | NCOA2 inhibitor | Gli-Sufu confirm | SufuKO cytotox | Wnt3a cs
CC(COc1cccc(Cl)c1)CN1CCC(C(O)(c2ccccc2)c2ccccc2)CC1 (stereo unspecified) | . | . | . | . | . | 9 | . | . | .
COc1ccc2c(c1)c(CC(=O)OCC(N)=O)c(C)n2C(=O)c1ccc(Cl)cc1 | -6 | 64* | 5 | 10 | -3 | -33 | 12 | -3 | -7
CCCCC(=O)Nc1nc(C)c(-c2csc(Nc3cc(OC)ccc3OC)n2)s1 | 21 | 95* | 12 | -28 | 8 | -1 | 33 | 25 | 17
COC(=O)C1CN(Cc2ccccc2)CCS(=O)(=O)N1Cc1cn(Cc2ccc(C)cc2)nn1 (stereo unspecified) | . | . | . | . | . | 24 | . | . | .
O=C(Nc1ccccc1Cc1ccccc1)c1ccccc1NS(=O)(=O)c1ccc(Cl)s1 | 83 | 59* | 25 | 35 | 13 | 30 | 63* | 30* | 57*
CC(C)Cn1c(N)c(C(=O)COC(=O)c2ccc3c(c2)OCCO3)c(=O)n(C)c1=O | 67 | 15 | 18 | 15 | -20 | 8 | . | . | .
Cc1ccccc1NC(=O)c1cccc2c1-c1ccccc1C2=O | . | . | . | . | . | -4 | . | . | .
CN(C)S(=O)(=O)NCCNc1ccc(C(F)(F)F)cc1[N+](=O)[O-] | -16 | 98* | -4 | 6 | 1 | -55 | 3 | 22 | -86
CC(C)[C@H]1COCCS(=O)(=O)N1Cc1ccccc1-c1cccc2c1oc1ccccc12 | 21 | 93* | -7 | 18 | -10 | -9 | 24 | 7 | -40
COc1ccc(Cn2cc(COC(=O)NCC(C)C)nn2)cc1 | . | . | . | . | . | 6 | . | . | .
CCCCn1cnc2c(c(-c3ccccc3)c(-c3ccccc3)n2Cc2ccco2)c1=N | -15 | 3 | 29 | 14 | 14 | -32 | . | . | .
O=C(c1ccccc1F)N1CCN(c2ccc([N+](=O)[O-])c(NCc3cccnc3)c2)CC1 | 16 | -4 | 22 | -15 | -6 | 7 | . | . | .
O=C(Cn1ncc2ccccc21)N1CCN(c2cccc(C(F)(F)F)c2)CC1 | -2 | 56* | 14 | -10 | -7 | -42 | 15 | 0 | -43
Cc1ccc(-c2cc(C(=O)NN=Cc3ccc(F)cc3)[nH]n2)cc1C | . | . | . | . | . | -1 | . | . | .
COc1ccc(C(=O)NN(C)c2nc(C(F)(F)F)nc3ccccc23)cc1 | 34 | 56* | 17 | 38 | 5 | 30 | 55* | 63* | 1
COC(=O)C1CN(Cc2ccc(C)cc2)CCS(=O)(=O)N1Cc1cn(Cc2ccc(OC)cc2)nn1 (stereo unspecified) | . | . | . | . | . | 12 | . | . | .
O=C(CSc1nc2ccccc2n1Cc1ccccc1Cl)NN=C/C(Br)=C/c1ccccc1 | . | . | . | . | . | 2 | . | . | .
O=C(C1CCN(Cc2ccc(F)cc2)CC1)N(CCc1ccccc1)Cc1ccccc1 | 24 | 58* | -29 | 12 | -13 | 24 | 24 | 2 | -49
COc1ccc(N(CC(=O)NCc2ccc(F)cc2)S(=O)(=O)c2c(C)n[nH]c2C)cc1 | -12 | -4 | 6 | 5 | -2 | -7 | . | . | .
CCN1Cc2nnn(Cc3ccc(C)cc3)c2-c2ccccc2S1(=O)=O | . | . | . | . | . | -1 | . | . | .
O=C1/C(=C/c2ccccn2)COc2ccccc21 | 10 | -8 | 10 | -25 | 13 | -28 | . | . | .
O=C(CSc1nnc(-c2cccs2)o1)Nc1cccc2ccccc12 | . | . | . | . | . | -18 | . | . | .
CN(C(=O)[C@@H](C1CC1)[C@@H](O)c1ccc(Cl)cc1)c1ccccc1 | . | . | . | . | . | 3 | . | . | .
COc1cccc(C(=O)N(CCN2CCOCC2)Cc2ccc(OC)c(OC)c2)c1 | . | . | . | . | . | -10 | . | . | .
Cc1c(Cl)cccc1NC(=O)NN1CCN(C)CC1 | 4 | 95* | 2 | 11 | 11 | -14 | 10 | 24 | -7
SMILES | Shn3 inh set2 | Gli-Sufu antag | LRH-1 inv ag | SRC3 inh | NCOA1 inh | NCOA2 inhibitor | Gli-Sufu confirm | SufuKO cytotox | Wnt3a cs
CN=c1scc(C)n1/N=C/c1ccc(O)cc1 | -47 | 7 | -180 | -99 | -84 | -58 | . | . | .
O=C(O)CSCC(=O)Nc1ccc(C2CCCCC2)cc1 | 54 | 38 | 80* | 74* | 76* | 91* | . | . | .
CCOC(=O)[C@@]12CCC3=C1N(CCC3)C(=O)[C@H](CC(=O)N1CCN(C(=O)C3CC3)CC1)C2 | . | . | . | . | . | 13 | . | . | .
COc1ccc(Cn2cc(CN3[C@H](Cc4ccccc4)COc4cc(Br)ccc4S3(=O)=O)nn2)cc1 | . | . | . | . | . | -5 | . | . | .
CC1(c2nnnn2-c2ccc3ccccc3c2)CSCC(=O)N1C1CC1 (stereo unspecified) | . | . | . | . | . | 4 | . | . | .
CCN1/C(=C\C(=S)Nc2ccccc2)Sc2ccccc21 | 38 | 54 | 7 | 6 | -17 | -16 | 55* | 13 | -27
Cc1ccc(CN2CCCCC(NC(=O)c3ccccc3)C2=O)cc1 (stereo unspecified) | . | . | . | . | . | 8 | . | . | .
CC(C)c1ccc(NC(=O)CCCC(=O)NCCc2ccccc2)cc1 | -8 | 53 | -16 | -3 | -5 | -13 | 21 | -4 | -25
NS(=O)(=O)c1ccc(NC(=O)CSc2nc3ccccc3c(=O)n2-c2ccc(Br)cc2)cc1 | . | . | . | . | . | 0 | . | . | .
Cn1c(=O)c2c(nc(SCC(=O)NCc3ccc4c(c3)OCO4)n2Cc2ccc(Cl)cc2)n(C)c1=O | -9 | 62* | 3 | 9 | 13 | -9 | 27 | -7 | -25
Cc1cc(Cl)c2oc(C(=O)N3CCN(c4ccncc4)CC3)c(C)c2c1 | 66 | 68* | -17 | -6 | 4 | -8 | 26 | 23 | -36
Oc1ccc(-c2cn3ccccc3n2)cc1O | 6 | 38 | -119 | -103 | -65 | -71 | . | . | .
Cn1ccc2ccc(-c3ccc4c(c3)[C@]3(CCC[C@@H](OCc5ccccc5)[C@@H]3NC(=O)CCc3ccccc3)C(=O)N4Cc3ccccc3)cc21 | . | . | . | . | . | -14 | . | . | .
COc1ccc(-c2cn(-c3ccc(Br)cc3)c3[n+]2CCS3)cc1 | 65 | 74* | 29 | 31 | 18 | 27 | 76* | 24 | 61*
